Test [1] can be described thus: antimalarial activity against Dd2 strain (AID 2302;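 active = growth inhibition above 50% at the single 2 µM test dose, taken to imply half-maximal potency below 2 µM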;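 also: 0% = DMSO untreated growth and 100% = chloroquine plus artemisinin killed control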). The conditions noted are these: P. falciparum Dd2 in RBCs, LDH growth readout, 72 h; at 2 µM; active compounds read high.
Test [2] can be described thus: human hepatoma cell viability loss – ATP luminescence, cytotoxicity control for P. falciparum antimalarial project, primary screen (AID 2303;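 active = inhibition above 50%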;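 also: 0% = DMSO wells and 100% = digitonin-killed cells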). Particulars: HepG2 viability, 24-48 h, at 10 µM, active compounds read high.
The target in test [3] is L-lactate dehydrogenase (Plasmodium falciparum (isolate CDC / Honduras)) (UniProt Q27743). The test is described as follows: PfLDH activity inhibition – cell lysate, 3D7 strain, counter-screen for P. falciparum growth inhibition project (AID 2304).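 Also: 0% = vehicle and 100% = reference inhibitor.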 Particulars: P. falciparum 3D7 crude extract, LDH APAD/NBT absorbance; at 2 µM; active compounds read high.
A short description of test [4]: inhibition of 3D7 malaria parasite growth – strain 3D7 (AID 2306).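 Also: 0% = DMSO wells and 100% = chloroquine plus artemisinin control wells.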 Particulars: P. falciparum 3D7 erythrocytic growth, LDH absorbance, 72 h; at 2 µM; active compounds read high.
The target in test [5] is Calcium-dependent protein kinase 1 (Plasmodium falciparum (isolate 3D7)) (UniProt P62344). The test can be described thus: PfCDPK1 kinase inhibitors, biochemical, TCAMS library (AID 1159585; cut-off not given, nearly all actives have IC50 up to about 0.98 µM;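 also: inhibitors leave more ATP so luminescence rises with inhibition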). The conditions noted are these: recombinant PfCDPK1, Kinase-Glo ATP depletion luminescence.
The target in test [6] is Plasmodium falciparum protein kinase 6 (PK6, PF3D7_1337100) (UniProt Q8IDW1). The test can be described thus: PfPK6 kinase inhibitors, biochemical, TCAMS library (AID 1159586). Particulars: recombinant PfPK6, Kinase-Glo ATP depletion luminescence.
In test [7] the target is Protein kinase 7 (PK7), Plasmodium falciparum 3D7 (PF3D7_0213400) (UniProt Q7YTF7). The test is described as follows: inhibition of Plasmodium PK7 catalytic activity – biochemical, TCAMS antimalarial set, Kinase-Glo luminescence (AID 1159587). The conditions noted are these: recombinant PfPK7, Kinase-Glo ATP depletion luminescence.
In test [8] the target is Calcium-dependent protein kinase 4 (Plasmodium falciparum (isolate 3D7)) (UniProt Q8IBS5). The test can be described thus: PfCDPK4 kinase inhibitors, biochemical, TCAMS library (AID 1159588; cut-off not given, nearly all actives have IC50 up to about 0.91 µM). The conditions noted are these: recombinant PfCDPK4, Kinase-Glo ATP depletion luminescence.

Unmarked numbers belong to inactive results. For some assays here: Potency and affinity values are given separately. Activity calls are given as the source filed them. Unless noted, no rule for the calls is given here.

Chain of Plasmodium falciparum protein kinase 6 (PK6, PF3D7_1337100) (Q8IDW1 1-305): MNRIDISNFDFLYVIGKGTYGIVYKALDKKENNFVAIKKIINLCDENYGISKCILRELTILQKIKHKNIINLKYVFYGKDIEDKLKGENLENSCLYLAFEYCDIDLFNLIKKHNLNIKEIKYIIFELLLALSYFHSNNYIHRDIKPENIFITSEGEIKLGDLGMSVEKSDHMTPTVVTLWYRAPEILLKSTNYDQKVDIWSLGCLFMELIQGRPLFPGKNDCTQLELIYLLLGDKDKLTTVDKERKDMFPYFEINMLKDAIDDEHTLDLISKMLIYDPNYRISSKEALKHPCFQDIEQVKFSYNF
Chain of Protein kinase 7 (PK7), Plasmodium falciparum 3D7 (PF3D7_0213400) (Q7YTF7 1-343): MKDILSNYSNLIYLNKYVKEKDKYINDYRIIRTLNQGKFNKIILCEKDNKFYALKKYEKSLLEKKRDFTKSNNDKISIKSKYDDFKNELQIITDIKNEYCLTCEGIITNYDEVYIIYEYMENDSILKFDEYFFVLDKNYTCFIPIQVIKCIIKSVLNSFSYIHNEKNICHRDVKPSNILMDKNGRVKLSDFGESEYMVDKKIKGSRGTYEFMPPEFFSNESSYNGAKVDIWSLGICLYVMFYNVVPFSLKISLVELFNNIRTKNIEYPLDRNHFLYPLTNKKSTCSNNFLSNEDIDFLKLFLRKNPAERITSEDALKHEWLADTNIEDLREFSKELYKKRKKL
Chain of Calcium-dependent protein kinase 1 (Plasmodium falciparum (isolate 3D7)) (P62344 whole entry, looked up): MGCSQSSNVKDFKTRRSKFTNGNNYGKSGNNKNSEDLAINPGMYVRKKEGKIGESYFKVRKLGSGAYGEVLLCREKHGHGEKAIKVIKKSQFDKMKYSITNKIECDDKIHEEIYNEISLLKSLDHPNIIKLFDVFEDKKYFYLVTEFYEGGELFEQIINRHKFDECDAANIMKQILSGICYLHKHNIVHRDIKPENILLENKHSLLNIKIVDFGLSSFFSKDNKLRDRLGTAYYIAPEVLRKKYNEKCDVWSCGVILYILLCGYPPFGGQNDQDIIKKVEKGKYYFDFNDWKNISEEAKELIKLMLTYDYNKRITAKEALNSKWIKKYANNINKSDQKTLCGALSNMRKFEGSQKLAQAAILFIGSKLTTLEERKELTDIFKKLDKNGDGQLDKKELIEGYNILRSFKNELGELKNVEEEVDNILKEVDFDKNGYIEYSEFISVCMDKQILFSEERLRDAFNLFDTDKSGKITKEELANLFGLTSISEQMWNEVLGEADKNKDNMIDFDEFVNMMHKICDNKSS
Chain of Calcium-dependent protein kinase 4 (Plasmodium falciparum (isolate 3D7)) (Q8IBS5 whole entry, looked up): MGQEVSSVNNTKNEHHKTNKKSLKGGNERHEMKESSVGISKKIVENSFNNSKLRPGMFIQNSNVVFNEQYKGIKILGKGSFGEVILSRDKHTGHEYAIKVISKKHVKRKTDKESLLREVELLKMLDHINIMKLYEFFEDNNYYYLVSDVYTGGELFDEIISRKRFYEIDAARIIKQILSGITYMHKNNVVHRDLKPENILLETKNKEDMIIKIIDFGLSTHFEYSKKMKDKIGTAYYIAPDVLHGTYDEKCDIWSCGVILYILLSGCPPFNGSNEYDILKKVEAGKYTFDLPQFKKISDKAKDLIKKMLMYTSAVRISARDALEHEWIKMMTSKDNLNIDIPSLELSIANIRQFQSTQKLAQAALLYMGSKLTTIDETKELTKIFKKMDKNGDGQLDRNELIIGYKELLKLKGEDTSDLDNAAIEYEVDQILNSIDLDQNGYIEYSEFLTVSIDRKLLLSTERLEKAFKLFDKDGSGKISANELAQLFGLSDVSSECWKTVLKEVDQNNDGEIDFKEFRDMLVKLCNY
Chain of L-lactate dehydrogenase (Plasmodium falciparum (isolate CDC / Honduras)) (Q27743 whole entry, looked up): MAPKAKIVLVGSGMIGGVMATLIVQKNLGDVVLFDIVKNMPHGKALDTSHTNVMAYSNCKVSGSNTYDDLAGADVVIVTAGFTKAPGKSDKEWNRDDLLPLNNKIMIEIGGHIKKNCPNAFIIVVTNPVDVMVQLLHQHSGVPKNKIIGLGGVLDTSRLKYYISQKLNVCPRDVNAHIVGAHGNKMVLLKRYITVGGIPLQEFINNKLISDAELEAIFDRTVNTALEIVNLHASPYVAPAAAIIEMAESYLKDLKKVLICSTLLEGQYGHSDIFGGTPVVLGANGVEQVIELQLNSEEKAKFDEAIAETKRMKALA

In the case of `CNC(=O)c1ccccc1Nc1cc(Nc2cc(OC)ccn2)ncc1Cl`, the growth inhibition in test [1] and in test [4] was 100% (active) throughout. The inhibition was 69% (active) in test [2] and 5% in test [3]. Also, the outcome in test [5], in test [6], in test [7] and in test [8] was inactive.

On to `COc1ccc2nccc(NN=CC=Cc3ccccc3)c2c1`, for which the values for the growth inhibition in test [1] and in test [4] were 99% (active) and 101% (active), respectively. Besides, the figures for the inhibition in test [2] and in test [3] were 11% and -3%, respectively. In addition, the result in test [5], in test [6], in test [7] and in test [8] was inactive.

In the case of `CC(C)CCN1CCC(Oc2ccc(NC(=O)c3ccc(F)cc3)cc2Cl)CC1`, the results for the growth inhibition in test [1] and in test [4] were 88% (active) and 98% (active), respectively. The inhibition was 33% in test [2] and 4% in test [3]. For the same molecule, the result in test [5], in test [6], in test [7] and in test [8] was inactive.

Turning to `Cc1ccc(C)c(CN2CCC(CNC(=O)c3cc4ccc5cccnc5c4[nH]3)CC2)c1`, the growth inhibition in test [1] is 10%; in test [4], 95% (active). Moreover, the inhibition in test [2] is 25%; in test [3], -3%. For the same molecule, the outcome in test [5], in test [6], in test [7] and in test [8] was inactive.

Regarding `O=C(C=Cc1ccc(Cl)c(Cl)c1)NCCCCCN1CCC(CCCNS(=O)(=O)c2ccc(Br)cc2)CC1`, the results for the growth inhibition in test [1] and in test [4] were 25% and 93% (active), respectively. Further, the figures for the inhibition in test [2] and in test [3] were 74% (active) and -5%, respectively. The result in test [5], in test [6], in test [7] and in test [8] was inactive.

For `Cc1ccc(NC(=O)c2nc(N3CCN(c4ccncc4)CC3)ccc2Cl)cc1F`, the growth inhibition in test [1] was 57% (active); in test [4], 100% (active). Besides, the inhibition was 51% (active) in test [2] and -5% in test [3]. Further, the outcome in test [5], in test [6], in test [7] and in test [8] was inactive.

For `c1ccc(C2CCN(Cc3ccc(-c4c[nH]c5nc(NC6CCCC6)ncc45)cc3)CC2)cc1`, the figures for the growth inhibition in test [1] and in test [4] were 9% and 82% (active), respectively. Further, the inhibition in test [2] is 39%; in test [3], -1%. Besides, the outcome in test [5], in test [6], in test [7] and in test [8] was inactive.

Consider `CC(=O)N(Cc1nc(-c2cc(C(F)(F)F)cc(C(F)(F)F)c2)cs1)c1c(C)cccc1C`, for which the growth inhibition in test [1] is 99% (active); in test [4], 100% (active). The inhibition is -2% in test [2] and 1% in test [3]. The outcome in test [5], in test [6], in test [7] and in test [8] was inactive.

Turning to `CN1CCN(Cc2ccc(-c3ccc4c(Nc5ccc(Oc6ccccc6)cc5)ccnc4c3)o2)CC1`, the growth inhibition in test [1] and in test [4] was 99% (active) throughout. In addition, the inhibition was 23% in test [2] and 0% in test [3]. In addition, the outcome in test [5], in test [6], in test [7] and in test [8] was inactive.

Take `Nc1nc(N)c2c(ccc3c2ccn3Cc2ccc(Cl)cc2)n1`: the growth inhibition is 99% (active) in test [1] and 100% (active) in test [4]. The inhibition in test [2] is 100% (active); in test [3] it was 0%. In addition, the result in test [5], in test [6], in test [7] and in test [8] was inactive.

Take `CC(=O)Nc1ccc(CN2CCC(CNC(=O)c3cc(-c4cccc(Cl)c4)cs3)C2)cc1` (configuration not stated): the growth inhibition in test [1] is 1%; in test [4], 91% (active). For the same molecule, the results for the inhibition in test [2] and in test [3] were 24% and 2%, respectively. Also, the result in test [5], in test [6], in test [7] and in test [8] was inactive.

For `O=C(Nc1ccc2c(c1)CCN2C1CCN(Cc2cc(F)cc(F)c2F)C1)c1ccco1` (configuration not stated), the figures for the growth inhibition in test [1] and in test [4] were 95% (active) and 96% (active), respectively. The inhibition in test [2] was -2%; in test [3], 1%. The outcome in test [5], in test [6], in test [7] and in test [8] was inactive.

Consider `CC(C)(C)c1nn(-c2ccc(Cl)cc2)c2[nH]c(=O)c(CNCc3cccs3)cc12`, for which the growth inhibition in test [1] was 77% (active); in test [4], 102% (active). The inhibition was 5% in test [2] and 3% in test [3]. The result in test [5], in test [6], in test [7] and in test [8] was inactive.

With `CO/C(=C\C=C\c1cc2cc(Cl)c(Cl)cc2[nH]1)C(=O)NCCN1CCCCC1`, the growth inhibition in test [1] was 86% (active); in test [4], 81% (active). Further, the inhibition in test [2] is 16%; in test [3], 1%. The result in test [5], in test [6], in test [7] and in test [8] was inactive.

With `COc1ccc(N2CCN(CCCCNCc3ccc(NC(=O)c4cc(Cl)cc(Cl)c4)cc3)CC2)c(OC)c1`, the figures for the growth inhibition in test [1] and in test [4] were 99% (active) and 100% (active), respectively. The inhibition is 39% in test [2] and 0% in test [3]. The result in test [5], in test [6], in test [7] and in test [8] was inactive.

As to `CC1CCN(C(=O)C(Cc2c[nH]c3ccccc23)NS(=O)(=O)c2ccc(Cl)cc2)CC1` (configuration not stated), the results for the growth inhibition in test [1] and in test [4] were 99% (active) and 100% (active), respectively. Besides, the inhibition in test [2] was -22%; in test [3], -4%. Further, the outcome in test [5], in test [6], in test [7] and in test [8] was inactive.

As to `CC1(C)[C@H]2C=C(CN3CCC(NC(=O)Nc4ccc(Cl)c(Cl)c4)CC3)[C@@H]1CC2`, the growth inhibition in test [1] was 33%; in test [4] it was 101% (active). In addition, the inhibition in test [2] was 28%; in test [3], 2%. For the same molecule, the outcome in test [5], in test [6], in test [7] and in test [8] was inactive.

Regarding `Cc1cccc2[nH]c(-c3cccc(-c4ccc(CNCCc5ccncc5)cc4)c3)nc12`, the growth inhibition in test [1] and in test [4] was 100% (active) in each case. The values for the inhibition in test [2] and in test [3] were 40% and -2%, respectively. The outcome in test [5], in test [6], in test [7] and in test [8] was inactive.

Regarding `Cc1cc(C(=O)Nc2ccc(C)c(-c3nc(N(C(=O)c4ccc(F)c(C)c4)C4CCNCC4)nc4c3ccc(=O)n4-c3c(F)cccc3F)c2)ccc1F`, the growth inhibition in test [1] and in test [4] was 99% (active) in each case. Moreover, the inhibition in test [2] is 4%; in test [3], -3%. In addition, the outcome in test [5], in test [6], in test [7] and in test [8] was inactive.

The values are drawn from PubChem BioAssay.
